# Several values for one entry are separate records, joined by “and”; a condition that tells them apart may be missing. Equal values may be shown once. Among all 420,000 compounds or so, about 50,000 (12%) were called active. Roughly 26% stayed inconclusive and do not appear here. Calls come from the whole dose curve; as a rule, active = well fitted inhibition curve with a large enough effect; inconclusive = small, poorly fitted or top-dose-only effect; inactive = flat fitted curve, though single readings scatter. Shown is part of a subset that was picked to be rich in actives. Some structures have more than one record in an assay (separate samples or runs), and their calls can disagree.
# Assay: qHTS for Inhibitors of human tyrosyl-DNA phosphodiesterase 1 (TDP1): qHTS in cells in presence of CPT; note: nearly all actives have a fitted effect of over 55% in size
# Conditions: chicken DT40 Tdp1-/-;hTDP1 cells + 20 nM CPT, ATP luminescence, 48 h; series mostly up to 46.2 µM; activity change, negative = growth inhibition: at the top concentration
# Outline: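 Cell growth measured by CellTiter-Glo luminescence after a minimum 48 h, 37 C compound exposure with 20 nM CPT in Tdp1-knockout DT40 cells stably expressing hTDP1, seeded 400/well; qHTS titration format.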
# % is set by controls: 0 for no effect and ±100 for the full control effect; potency is the fitted concentration of half-maximal effect.
Compound,"activity change, negative = growth inhibition",Potency
COc1ccc(C(C(=O)NCC2CCCO2)N(C(=O)Cn2nnc3ccccc32)c2ccc(NC(C)=O)cc2)cc1OC (configuration not stated),-3.72% (inactive),
O=C(NC1CCCCC1)c1cc(C2CC2)on1,8.81% (inactive),
ClC1(Cl)CC1CSc1ncn[nH]1 (configuration not stated),11% (inactive),
O=C1NCCn2nc3ccccc3c21,-1.79% (inactive),
O=C(Nc1ccc(O)cc1)c1ccc(NC(=O)c2ccco2)cc1,-8.54% (inactive),
O=C(COc1nsnc1N1CCOCC1)Nc1ccccc1Cl,-3.03% (inactive),
O=[N+]([O-])c1cc(Br)c(O)c(/C=N/Nc2nc3ccccc3s2)c1,,8.2 µM (active)
S=C(NCc1ccc2c(c1)OCO2)NCc1ccco1,3.98% (inactive),
COc1ccc(C2C3=C(CCCC3=O)N(CC(=O)O)C3=C2C(=O)CCC3)cc1,-4.55% (inactive),
CCCCc1ccc(S(=O)(=O)NC(=O)C2(C)CCN2C(=O)c2c(C)noc2C)cc1 (configuration not stated),-16.1% (inactive),
CCOC(=O)C1C(c2ccc(OC)c(OC)c2)c2c([nH][nH]c2=O)CC1(C)O (configuration not stated),-6.37% (inactive),
COc1ccc(-n2nnnc2SCC(=O)Nc2ccccc2)cc1,-14.1% (inactive),
CCCNC(=O)C1CCN(c2nc3ccc(C)cc3[nH]2)CC1,-11.4% (inactive),
CCc1ccc(-n2nnc(-c3nc(-c4ccccc4)no3)c2C)cc1,-18.1% (inactive),
O=C(c1ccc(Cl)cc1)N1N=C(c2ccccn2)CC1(O)C(F)(F)F (configuration not stated),,25.9 µM (active)
CCCCN(CCCC)CCCNC(=O)CN1C(=O)COc2ccc(S(=O)(=O)N3CCC(C)CC3)cc21,,18.4 µM (active)
O=C(c1cccs1)N(C(=O)c1cccs1)c1ccccn1,2.25% (inactive),
COc1ccccc1OCc1ccc(C(=O)NC(C)c2ccccc2)o1 (configuration not stated),1.09% (inactive),
O=C(CNC(=O)c1ccccc1F)c1ccc(Br)cc1,11.2% (inactive),
Cc1cc(Nc2ccc(N3CCOCC3)cc2)c2cccc(C)c2n1,-17.3% (inactive),
NC(=O)c1cc(-c2cccnc2)nc2ccc(Br)cc12,-19.6% (inactive),
COC(=O)c1cnc(Nc2cc(C)ccc2OC)c2ccccc12,1.61% (inactive),

Compound,"activity change, negative = growth inhibition",Potency
N#C/C(=C\c1cccnc1)C(=O)Nc1ccc(SC(F)F)cc1,-28.9% (inactive),
CCOC(=O)c1cc(NC(=O)c2cccnc2)ccn1,1.21% (inactive),
COc1ccccc1C1CN(CCNC(=O)C2=CCCC2)Cc2ccccc2O1 (configuration not stated),-9.51% [at 9.04 µM] (inactive),
O=C(C[C@H]1C[C@H](C(=O)N2CCOCC2)[C@@]2(CCC3CCCC3)c3[nH]c4ccc(Cl)cc4c3CCN2C1=O)NCc1ccco1,,20.6 µM (active)
O=C(O)Cc1ccc(NC(=O)Nc2cccc3ccccc23)cc1,3.51% (inactive),
O=S(=O)(NC1CC1)c1ccc(F)c(F)c1,,inactive
O=Cc1c(Cl)cccc1Cl,11.4% (inactive),
Cc1cc(S(=O)(=O)NC2CCCC2)ccc1-n1cnnn1,-15.2% (inactive),
CCCCC(c1nnnn1CS(=O)(=O)c1ccc(C)cc1)N1CCC(C(N)=O)CC1 (configuration not stated),-8.84% (inactive),
Cc1nc2sc(C(c3ccco3)N3CCOCC3)c(O)n2n1 (configuration not stated),-5.57% (inactive),
CCOc1ccc(NC(=O)CCNC(=O)c2ccc(Br)cc2)cc1,-9.36% (inactive),
CCOC(=O)c1ccccc1NC(=O)CCc1c(C)nc2c(c1C)c(=O)n(C)c(=O)n2C,11.4% (inactive),
CCOc1ccc(Nc2oc(/C=C/c3ccc(F)cc3)nc2C#N)cc1,-22.1% (inactive),
CC(OC(=O)CNC(=O)c1ccco1)C(=O)Nc1ccc(Cl)cn1 (configuration not stated),3.92% (inactive),
O=C(CCC(=O)N1CCCC1)Nc1ccc([N+](=O)[O-])cc1,0.853% (inactive),
CC1CN(Cc2ccco2)C(=S)N(c2ccccc2)C1=O (configuration not stated),0.62% (inactive),
CCOC(=O)c1ccc(NC(=O)c2c(N)n(C)c(=O)[nH]c2=O)cc1,-12.4% (inactive),
C[C@@H]1CN([C@@H](C)CO)S(=O)(=O)c2ccc(C#Cc3cccc(F)c3)cc2O[C@H]1CN(C)S(=O)(=O)c1cn(C)cn1,,18.4 µM (active)
CCCN(CC(=O)Nc1ccccc1C)C(=O)c1ccc(OCC(=O)N2CCOCC2)c(OCC)c1,-11.1% (inactive),
O=C(NNS(=O)(=O)c1ccc(Cl)cc1)C1CCN(Cc2ccccc2)CC1,-15.1% (inactive),
O=C(O)C#Cc1cccc2ccccc12,10.9% (inactive),
CC(C)(O)C#Cc1ccc(CNC[C@H]2O[C@@H](n3cnc4c(=O)[nH]c(N)nc43)[C@H](O)[C@@H]2O)s1,12.5% (inactive),

Compound,"activity change, negative = growth inhibition",Potency
COC(=O)c1ccc(/C=N/OCC(=O)Nc2cc(F)ccc2F)cc1,11.8% (inactive),
CCCCCC(=O)Nc1ccc(C(=O)N/N=C/c2ccc([N+](=O)[O-])cc2)cc1,2.57% (inactive),
Cc1cc(OCC(=O)N2CCN(c3ncccn3)CC2)ccc1Cl,-26.2% (inactive),
CCCNC(=O)c1cc(C2CCCCN2S(=O)(=O)c2cn(C)cn2)on1 (configuration not stated),-22.3% (inactive),
CN(C)S(=O)(=O)c1ccc(Oc2ccc(S(=O)(=O)N(C)C)cc2)cc1,,16.4 µM (active)
O=C(COC(=O)c1ccco1)Nc1ccc(Cl)cn1,-20.4% (inactive),
Cc1ccc(C(=O)NCC(=O)O)cc1S(=O)(=O)N1CCCCC1,12.1% (inactive),
CCOC(=O)c1cnc(-n2nc(C)cc2C)nc1Nc1cccc(C(C)=O)c1,,16.4 µM (active)
COc1ccc(/C=N/S(=O)(=O)c2ccccc2)cc1OC,4.71% (inactive),
CCCCc1c(-c2ccc(Cl)cc2)ncn1CCc1ccccc1OC,,4.61 µM (active)
CC(C)NC(=O)C1(C)CCCCCN1C(=O)c1ccc(-c2ccccc2)cc1 (configuration not stated),,18.4 µM (active)
CC(NS(=O)(=O)c1ccc(OCC(=O)N2CCCC2)cc1)c1ccccc1 (configuration not stated),-4.52% (inactive),
C=CCNC(=S)N/N=C/c1ccc(C)s1,,4.61 µM (active)
CCSc1nc2sc3c(c2c(=O)[nH]1)CC(C)(C)OC3,-6.76% (inactive),
COc1ccc(N(C(=O)c2cccnc2)S(=O)(=O)c2ccc(OC)c(OC)c2)cc1,-24.6% (inactive),
Cc1ccc2cc(C)c(N3CCN(c4ccc(F)cc4)CC3)nc2c1,-3.93% (inactive),
Cc1ccc(C(=O)NNC2=Nc3cc([N+](=O)[O-])ccc3OC2)cc1,-2.68% (inactive),
Cc1ccc(S(=O)(=O)N2CCOCC2)cc1NC(=O)COC(=O)c1cnccn1,-0.832% (inactive),
CCOc1ccc(C(=O)Nc2ccncc2)cc1,,10.3 µM (active)
CCOC(=O)C(C)Oc1cccc2c(=O)n(CC(=O)N3CCc4ccccc43)ccc12 (configuration not stated),-24.8% (inactive),
COc1cc(Cl)c(C)cc1NC(=O)CN1CCCCCC1,0.785% (inactive),
COc1ccc(NC(=O)CCCC2CCCCC2)c(OC)c1,-22.4% (inactive),

Compound,"activity change, negative = growth inhibition",Potency
CCOc1cc(NS(=O)(=O)c2ccc(OC)cc2)c(OCC)cc1NC(C)=O,-0.871% (inactive),
CSCC[C@H](NC(=O)OC(C)(C)C)C(=O)N/N=C/c1cc2ccc(C)cc2nc1Cl,-28.8% (inactive),
COc1ccc(C(=O)N(C)Cc2ccc(OC)c(OC)c2OC)cc1S(=O)(=O)N1CCOCC1,-1.37% (inactive),
CC1=C(C(=O)OC2CCCCC2)C(c2ccccc2F)NC(=O)N1 (configuration not stated),-0.323% (inactive),
CC(=O)c1cc2c(cc1NC(=O)Cn1nc(-c3ccc(F)cc3)ccc1=O)OCO2,3.19% (inactive),
COc1ccc(S(=O)(=O)Nc2ccc3c(c2)OCO3)cc1Cl,-21.9% (inactive),
COC(=O)Cc1ccc(OCC(=O)Nc2ccc(OC(F)(F)F)cc2)cc1,-0.975% (inactive),
COc1cc(CO)ccc1OCC(=O)Nc1cccc2ccccc12,-13.7% (inactive),
O=C(Nc1ccc2nc(SCC(=O)N3CCCc4ccccc43)sc2c1)c1ccc(F)cc1,,5.8 µM (active)
O=C1CC(c2ccccc2)=NN1c1ccc([N+](=O)[O-])cc1,,16.4 µM (active)
CN(C(=O)CN(CCO)CC(=O)N(C)C(C)(C)Cc1ccccc1)C(C)(C)Cc1ccccc1,,inactive and 3.66 µM (active)
O=C(O)CCCCCCCCCC[n+]1ccccc1,3.14% (inactive),
COC(=O)c1ccc(CSc2ccc(S(=O)(=O)N3CCCCC3)cn2)cc1,-1.22% (inactive),
CC(=O)Nc1ccc(C(=O)N(C2=NC(C)CS2)c2ccc(Cl)cc2)cc1 (configuration not stated),2.95% (inactive),
Cc1ccc(NS(=O)(=O)c2ccc(-c3ccc(=O)[nH]n3)o2)c(C)c1,-23% (inactive),
CC1CCN(C(=O)Cn2c(=O)n(-c3ccc(Cl)cc3)c(=O)c3c4c(sc32)CCC4)CC1,0.402% (inactive),
COC(=O)C1=NNC2(c3ccc(C)cc3)C(=O)N(c3cccc(C)c3C)C(=O)C12 (configuration not stated),-9.35% (inactive),
COc1cccc(CNc2nc(NCc3cccs3)nc3ccsc23)c1,,23.1 µM (active)
CC(C)COc1ccc(C(=O)OCC(=O)NCCC2=CCCCC2)cc1,-14.1% (inactive),
Nc1ncnc2c1ncn2[C@@H]1O[C@H](CNS(=O)(=O)c2ccc(-c3ccno3)s2)[C@@H](O)[C@H]1O,-29.6% (inactive),
CCN(C(=O)COC(=O)CCOc1cccc(C)c1)c1c(N)n(Cc2ccccc2)c(=O)[nH]c1=O,,16.4 µM (active)
CC(NC(=O)c1ccco1)C(=O)Nc1nc(-c2ccccn2)cs1 (configuration not stated),,5.8 µM (active)

Compound,"activity change, negative = growth inhibition",Potency
Cc1ccc(NC(=O)C2CCCN2S(=O)(=O)c2cccc3cccnc23)c(C)c1 (configuration not stated),,23.1 µM (active) and 16.4 µM (active)
O=C1C(=O)N(CC2COc3ccccc3O2)c2ccccc21 (configuration not stated),,1.64 µM (active)
Cc1c(C(=O)N2CCCc3ccccc32)oc2ccccc12,-15.4% (inactive),
Cc1ccc(S(=O)(=O)NCCCn2ccnc2)cc1C(=O)NC(C)C,-3.13% (inactive),
O=C(NCCN1CCCC(O)C1)c1cc(COc2c(F)cccc2F)on1 (configuration not stated),-2.59% (inactive),
CCCc1cc(C(=O)Nc2ccc(C(=O)OC)cc2)cs1,-16.7% (inactive),
COc1cc(N2C(=O)CSC2=S)cc(OC)c1OC,-18.5% (inactive),
CCCN(CC(=O)Nc1ccccc1C)C(=O)c1cc(=O)[nH]c2ccccc12,15.5% (inactive),
COc1ccccc1C1=Nc2cccc3cccc(c23)N1,,5.17 µM (active)
CCN(CC(=O)Nc1c(F)cccc1F)C(=O)c1ccc(S(=O)(=O)N2CCCCC2)cc1,-24% (inactive),
CCN(CC)S(=O)(=O)c1ccc(C)c(NC(=O)COc2ccc(Br)cc2Cl)c1,-20.7% (inactive),
CCOc1ncccc1C(=O)NNC(=O)c1cccc(S(=O)(=O)Nc2ccccc2OC)c1,-0.192% (inactive),
Cc1ccc(S(=O)(=O)N(C)c2ccc(OCC(=O)OCC(=O)N(CC#N)c3ccccc3)cc2)cc1,4.22% (inactive),
CN(C(=O)CCNC(=O)Cn1ccc2ccccc2c1=O)c1ccc(Br)cc1,1.39% (inactive),
Cc1ccnc(NC(=O)CCNS(=O)(=O)c2ccc(C)c(C)c2)c1,13% (inactive),
CCNC(=S)Nc1cccc(Cl)c1C,-13.1% (inactive),
CCOc1ccc(CNC(=O)c2cccc(Nc3nc4ccccc4n4nnnc34)c2)cc1OC,-12% (inactive),
O=C(Nc1nnc(-c2ccccc2)o1)c1cccc(S(=O)(=O)N2CCOCC2)c1,,13 µM (active)
CCCNC(=O)C1CCC(Cn2c(=O)c3sccc3n(Cc3ccccc3F)c2=O)CC1 (configuration not stated),,14.6 µM (active)

# From PubChem BioAssay AID686979 (National Center for Advancing Translational Sciences (NCATS), 2013)
